# Test results as given in PubChem BioAssay AID720650 (Broad Institute, 2013).
# Calls of active or inactive are those of the source. No rule for the calls is given here.
# Assay: Biochemical counterscreen for C difficile toxins, absence of UDPG, inhibitor dose response (AID 720650)
# Details: series mostly up to 19.5 µM; activity change, negative = inhibition: at the top concentration
Compound,"activity change, negative = inhibition",AC50
Cn1c(-c2ccc(F)c(F)c2)cc2onc(-c3ccccc3)c2c1=O,-4.71% (inactive),
O=C(COc1ccccc1)Nc1ccc(S(=O)(=O)Nc2ncccn2)cc1,-3.22% (inactive),
CCn1c(C)nc2cc(C(=O)N/N=C/c3ccc(O)cc3)ccc21,,15.1 µM (active)
Cc1c(-n2c(O)c(C3=c4ccccc4=NC3=O)sc2=S)c(=O)n(-c2ccccc2)n1C,6.56% (inactive),
O=C(CSc1cccc2cccnc12)N/N=C/c1ccc(F)cc1,-15.4% (inactive),
COC(=O)C[C@@H]1CC[C@@H]2[C@H](COC[C@H](O)CN2C(=O)Nc2ccccc2OC)O1,-9.56% (inactive),
COc1ccccc1C=C1SC(=S)NC1=O,-7.14% (inactive),
CCCCNC(=O)C1CCN(S(=O)(=O)c2c(C)noc2/C=C\c2ccc(OC)cc2)CC1,,inactive
COc1cc(/C=C/C(=O)OCC(=O)NCc2ccco2)ccc1O,-18.6% (inactive),
COc1ccc(CC(=O)C2C(=O)N(C)c3ccccc32)cc1OC (centres undefined),7.42% (inactive),
COc1ccc(NC(=O)c2cc(S(=O)(=O)N3CCc4ccccc43)cn2C)cc1OC,12.5% (inactive),
O=C(NC(=S)Nc1ccc(N2CCOCC2)cc1)c1ccccc1,-9.02% (inactive),
CC(N)C(=O)NC(C(=O)N1CCCC1C(=O)NC(c1ccccc1)c1ccccc1)C(C)C (centres undefined),-13.4% (inactive),
O=S(=O)(Cc1cccc(F)c1)c1c[nH]c2ccccc12,,> 39 µM (inactive)
CC(=O)Nc1ccc(NC(=O)Cc2ccc(S(=O)(=O)N3CCCCC3)cc2)cc1,-7.17% (inactive),
CCc1ccc(Nc2n[n+](-c3ccccc3)c(-c3ccc(OC)c(Br)c3)s2)cc1,-14.3% (inactive),
O=C(Cc1ccccc1)NNC(=S)NC(=O)c1cccnc1,,> 39 µM (inactive)
O=C(NCc1cccnc1)c1cc(C2CCCCN2S(=O)(=O)c2cccc3cccnc23)on1 (centres undefined),-13.3% (inactive),
COc1cc(/C=C/c2sc3ccccc3[n+]2CCCS(=O)(=O)[O-])ccc1O,-2.25% (inactive),
O=C(N/N=C/c1ccc(O)cc1)NC12CC3CC(CC(C3)C1)C2,,11.2 µM (active)

Compound,"activity change, negative = inhibition",AC50
COc1ccc(C(CNC(=O)c2oc3ccc(OC)cc3c2C)N2CCCC2)cc1 (centres undefined),,> 39 µM (inactive)
OCC[C@H]1C[C@H](O)[C@@H](O)[C@@]2(Cc3ccccc3CO2)O1,-8% (inactive),
CCOC(=O)Nc1ccc(OC(=O)Oc2ccc(NC(=O)OCC)cc2)cc1,,> 39 µM (inactive)
CCCNC(=O)N1CC[C@@H]2[C@H]1c1cc(-c3ccccc3)ccc1N(C)[C@H]2CO,,3.8 µM (active)
Cc1noc(C)c1NC(=O)N(C)C[C@@H]1Oc2ccc(NC(=O)C3CCCCC3)cc2C(=O)N([C@@H](C)CO)C[C@H]1C,-8.93% (inactive),
Cc1nn(C2CC(O)C(O)C(CO)O2)c(=O)[nH]c1=O (centres undefined),-11.3% (inactive),
COc1ccc(C(=O)NC(C(=O)NCc2ccccc2OC)C(C)C)cc1 (centres undefined),-8.6% (inactive),
COc1ccc(OCc2cc(-c3ccc(Cl)cc3)no2)cc1,-11.1% (inactive),
CNC(=O)C1CCN(S(=O)(=O)c2c(C)noc2/C=C/c2ccc(OC)cc2)CC1,-12.1% (inactive),
CCOC(=O)C1=C(C)Nc2nnnn2C1c1ccc(OC)c(Br)c1 (centres undefined),,> 39 µM (inactive)
CCOC(=O)Cn1c(C(F)(F)F)nc2nc(Cl)c(Cl)nc21,-4.43% (inactive),
COc1cc(/C=N/NC2=NCCCCC2)ccc1O,-10.1% (inactive),
CC(=O)Nc1ccc(S(=O)(=O)Nc2nc3ccccc3nc2-n2ccc(=NC(=O)c3ccc(F)cc3)cc2)cc1,9.83% (inactive),
CCCC(=O)Nc1sc2c(c1C(=O)Nc1ccccn1)CCCC2,2.48% (inactive),
CCN(CC)S(=O)(=O)c1cc(C(=O)Nc2cccnc2Cl)ccc1Cl,-6.46% (inactive),
O=CN(c1ccccc1)c1ccc2ccccc2c1,8.32% (inactive),
Cc1cc(C)c(S(=O)(=O)N2CCCCC2C(=O)O)c(C)c1 (centres undefined),-14% (inactive),
Cc1ccc(S(=O)(=O)Oc2ccccc2/C=C2\SC(=O)NC2=O)cc1,-9.78% (inactive),
Cc1ccc(NNC(=O)C2CCC2)cc1C,,0.386 µM (active)
